# Artemis endo inh: Artemis (human) endonuclease inhibition. Q96SD1. recombinant Artemis, quenched FAM hairpin cleavage fluorescence. inhibition, % at 10 µM. 30,000 compounds, 0.78% hits;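 active = at 10 µM dose, at least 30% inhibition, measured as corrected fluorescence normalized to stimulator and neutral control wells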
# Target sequence (Q96SD1 whole entry, looked up): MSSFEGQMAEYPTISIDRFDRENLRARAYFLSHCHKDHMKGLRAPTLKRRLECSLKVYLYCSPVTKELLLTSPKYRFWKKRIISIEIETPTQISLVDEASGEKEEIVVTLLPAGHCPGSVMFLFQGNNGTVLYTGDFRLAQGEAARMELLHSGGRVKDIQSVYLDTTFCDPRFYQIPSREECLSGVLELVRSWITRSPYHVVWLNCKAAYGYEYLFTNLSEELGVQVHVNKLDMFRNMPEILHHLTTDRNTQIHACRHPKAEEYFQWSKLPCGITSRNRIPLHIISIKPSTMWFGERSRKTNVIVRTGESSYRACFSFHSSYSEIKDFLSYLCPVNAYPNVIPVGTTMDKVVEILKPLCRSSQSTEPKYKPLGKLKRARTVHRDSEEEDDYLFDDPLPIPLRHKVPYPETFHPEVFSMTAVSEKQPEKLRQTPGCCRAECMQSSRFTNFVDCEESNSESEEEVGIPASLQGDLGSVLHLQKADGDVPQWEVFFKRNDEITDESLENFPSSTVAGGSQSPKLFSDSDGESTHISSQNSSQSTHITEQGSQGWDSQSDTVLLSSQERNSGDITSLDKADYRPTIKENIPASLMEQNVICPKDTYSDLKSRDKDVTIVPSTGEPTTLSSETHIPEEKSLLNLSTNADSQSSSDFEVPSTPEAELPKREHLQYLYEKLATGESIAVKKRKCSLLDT
# An asterisk follows results filed as active. This excerpt belongs to a sample that is enriched for hits.
SMILES,Artemis endo inh
Cc1cccc(C)c1NC(=O)CN1C(=O)S/C(=C\c2cccn2-c2cccc(C(=O)O)c2)C1=O,22.0
CNc1nc(-c2c[nH]c3ccccc23)cs1,38.4*
COC(=O)CCN(C(C)=O)c1ccc(N)cc1,-6.4
COc1ccc(C(=O)NC(=S)Nc2ccc3c(c2)Cc2ccccc2-3)cc1,-2.1
O=c1c2c(-c3ccco3)csc2nc(SCc2cn3cccnc3n2)n1-c1ccccc1,31.1*
CC(C)(C)c1cc(/C=N/NC(=O)Cc2nc3ccccc3[nH]2)cc(C(C)(C)C)c1O,31.7*
CC(=O)NCCOc1c(C)cc(S(N)(=O)=O)cc1C,-4.3
O=C(Nc1cccnc1)C1(F)C(F)(F)C(F)(F)C(F)(F)C(F)(F)C1(F)F,-2.4
Cc1csc(NC(=O)CCC(=O)N(CC(=O)NC2CCCC2)Cc2ccco2)n1,3.1
O=C(CN(C(=O)CCC(=O)Nc1ccccn1)c1ccc2c(c1)OCCO2)NCCc1ccccc1,-0.6
Cc1ccc(-c2noc(CCC(=O)NCCN3CCN(Cc4ccccc4)CC3)n2)cc1,4.8
COC(=O)c1cc(Br)c(=O)n(CCc2ccc(O)cc2)c1,-7.2
O=C(Cc1cn2ccsc2n1)Nc1ccccc1Oc1ccccc1,-0.6
CCN1CCc2c(sc(NC(=S)NC(=O)c3ccccc3)c2C#N)C1,0.9
COc1ccc(CC(=O)Nc2ccc3c(c2)CCC3)cc1OC,-0.1
COc1ccc2nc(-c3cccc(N)c3)[nH]c2c1,1.3
CCOC(=O)/C(C#N)=C1/C=Cc2ccccc2N1CC,0.2
COc1ccc2cc(-c3cc(C(=O)O)c4ccccc4n3)ccc2c1,23.5
CC1CCc2nc(NC(=O)CN3CCN(c4ccccc4)CC3)sc2C1 (stereo not drawn),4.8
CC(NC(=O)CC1Nc2ccccc2NC1=O)c1ccccc1 (stereo not drawn),-1.1
COc1ccc(NC(=O)CN2CCN(c3ccc(F)cc3)CC2)cc1Cl,0.0
CC(C)Cn1cnc2c(c(-c3ccccc3)c(-c3ccccc3)n2Cc2ccco2)c1=N,22.9
CCn1c(SCC(=O)Nc2sc(C)c(C)c2C#N)nnc1C(C)C,-3.9
Cc1ccc(Nc2nc(N)nc(CN3CCCCCC3)n2)cc1,40.4*
Cc1cc(Cl)cc(Br)c1OCCNCC(C)O (stereo not drawn),30.6*
SMILES,Artemis endo inh
COc1cccc(Nc2nc(NCCO)c3ccccc3n2)c1,-7.2
COC(=O)/C=C/C(=O)Nc1cccnc1,35.5*
COc1cc(/C=N\NC(=O)Cn2nnc3ccccc32)cc(OC)c1OC,3.9
CCc1ccc2nc(N3C(=O)C(O)=C(C(=O)c4ccco4)C3c3cccs3)sc2c1 (stereo not drawn),43.1*
Cc1cc(NS(=O)(=O)c2ccc(Nc3nc(-c4sc(N)nc4C)cs3)cc2)no1,59.1*
O=[N+]([O-])c1cccc(-c2ccc(/C=N/NC(=S)Nc3ccccc3)o2)c1,16.2
O=C(Nc1cccc2nsnc12)c1ccc2c(c1)OCO2,1.6
COc1cccc(-c2nnc(SCC(=O)N3CCOCC3)o2)c1,1.7
Cc1[nH]n(-c2ccccc2)c(=O)c1-c1cccc(Cl)c1,6.9
CCOc1ccccc1-n1cnc2cc(C(=O)NCc3ccco3)ccc21,-1.3
C1CCC(c2nn3c(-c4n[nH]c5c4CCC5)nnc3s2)CC1,6.0
CSc1nnc2c3cc(C)ccc3n(Cc3ccccc3)c2n1,37.3*
CCn1c(=O)c(C(=O)Nn2c(C)nc3ccccc3c2=O)c(O)c2ccccc21,11.9
O=C(Cc1ccccc1)NC(Nc1cccc2ccccc12)C(Cl)(Cl)Cl (stereo not drawn),-0.5
O=C(O)C(=O)/C(=C\c1ccccc1)c1ccc2ccccc2n1,-8.4
COc1ccc(NC(=S)Nc2ccc(OCc3ccccc3)cc2)cc1OC,-2.6
Cc1cccc(CN2C(=O)N/C(=C/c3cc(C)n(-c4ccccn4)c3C)C2=O)c1,23.3
Cc1cc(C)c2cc(CN(Cc3ccc4c(c3)OCO4)Cc3nnnn3Cc3ccco3)c(=O)[nH]c2c1,40.2*
Cc1nn(-c2ccccc2)c2c1C(=O)N(Cc1ccccc1)C(=O)C(C)(C)C2,-7.2
CCOc1ccc(OCC(=O)N2CCOCC2)cc1,-7.1
CCCCCCC1/C(=N/O)CCC1C(=O)OC (stereo not drawn),0.8
O=C(Cc1cn2ccsc2n1)OCc1ccccc1,-6.2
CCn1c(SCC(=O)Nc2ccc(NC(=O)c3cccs3)cc2)nnc1-c1cccnc1,-0.7
COC(=O)c1cc(-c2c[nH]c3ccccc23)n[nH]1,-3.7
O=C(Nc1ccc(Cl)cn1)c1cc(S(=O)(=O)N2CCCCC2)ccc1Cl,3.8
SMILES,Artemis endo inh
COP(=O)(/C=C/c1ccccc1)C(O)c1ccc(F)cc1 (stereo not drawn),5.7
c1ccc2c(SCc3cn4cccnc4n3)ncnc2c1,-4.7
Cc1cccc(OCC(O)Cn2c(NCCCOC(C)C)nc3c2c(=O)[nH]c(=O)n3C)c1 (stereo not drawn),-3.5
COC(=O)CN(c1ccc(C)cc1)S(=O)(=O)c1ccc2c(c1)n(C)c(=O)c(=O)n2C,-3.0
COC(=O)c1c(NC(=O)C2CC(=O)NN2Cc2ccccc2)sc(C)c1C (stereo not drawn),-2.7
Nc1ccc2nc(-c3ccc(N)c(Cl)c3)[nH]c2c1,22.5
